Source: PubChem BioAssay (SRMLSC)
Compounds with a hit are over-represented: about 6.8% of the library has one in this group of screens.
Autofluor 339 = intrinsic fluorescence of library compounds, ex339/em460 – biochemical, MLSMR library, data from DPM-DC assay, artefact control, profiling panel; 65,000 tested, 5.5% active; fluorescence fold increase at 10 µM; compound autofluorescence, ex339/em460 nm, NADH buffer; stronger effect = higher value; 1 = no-compound wells, NADH background;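 active means at 10 µM, mean starting fluorescence two-fold or more over control wells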;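 further: signal is the first read of a kinetic run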
Abs 340nm = compound light absorbance at 340 nm, profiling panel, artefact control, biochemical, MLSMR library, data from PS, PMK, MK assays; compound absorbance at 340 nm, fold over control; fold change at 10 µM; 65,000 tested, under 10 active;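 active means at 10 µM dose, initial 340 nm absorbance at least 2 fold that of control wells; inactive means change under 2 fold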;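 further: initial absorbance extrapolated from kinetic A340 decline of NADH oxidation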
NADH enzymes = inhibitors of PK/LDH coupling enzymes, profiling panel, artefact control, biochemical, MLSMR library | coupled PK/LDH NADH assays, four targets | IC50, µM (doses to about 10 µM), without a hit: top-dose inhibition | 65,000 tested, 0.02% active | AID 774, 2007;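 active means single-dose screening hits from any of four coupled enzyme assays that gave an IC50 when retested across doses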;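 further: the DPM-DC format reads NADH fluorescence rather than 340 nm absorbance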
Spn PMK inh = S. pneumoniae PMK inhibitors, primary screen, biochemical, mevalonate pathway, pilot trial included | inhibition, % at 10 µM | purified PMK, PK/LDH-coupled NADH absorbance 340 nm | 65,000 tested, 0.49% active;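 active means top-ranked compounds by inhibition in the single 10 µM screen, taking a fixed number of the strongest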;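 further: 0% = full reaction with DMSO carrier and 100% = background rate without enzyme reaction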
Spn DPM-DC inh = S. pneumoniae DPM-DC inhibitors, primary screen, biochemical, PK/LDH-coupled NADH fluorescence. 65,000 tested, 0.49% active. diphosphomevalonate decarboxylase (Streptococcus pneumoniae D39). purified DPM-DC. calls only at 10 µM;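 active means the 320 compounds with the highest percent inhibition in the single-dose primary screen, excluding strongly autofluorescent ones, cut at about 32% in these data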;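 further: kinetic rate of NADH fluorescence loss reporting ADP formed by the decarboxylase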
Spn MK inh = S. pneumoniae MK inhibitors, primary screen, biochemical, PK/LDH-coupled NADH absorbance | mevalonate kinase [Streptococcus pneumoniae D39] | purified MK, PK/LDH-coupled NADH absorbance 340 nm | inhibition, % at 10 µM | 65,000 tested, 0.48% active;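 active means ranked among the strongest by inhibition in the single 10 µM screen, a fixed top-ranked set picked for dose follow-up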
* hit, by the source's call; i = inactive; x = not tested or not shown; + = active, no number.

SMILES | Autofluor 339 | Abs 340nm | NADH enzymes | Spn PMK inh | Spn DPM-DC inh | Spn MK inh
O=C(c1cc2nc(-c3ccco3)cc(C(F)(F)F)n2n1)N1CCc2ccccc2C1 | 2.2* | 1.1 | 20% | 30* | x | 10
CC1=C(C#N)C(C)C2=C(CC(C)(C)CC2=O)N1 (centres undefined) | 2.1* | 1.1 | 4% | 0 | x | 7
O=C(NC1CCCCC1)N(Cc1cc2cc3c(cc2[nH]c1=O)OCCO3)CC1CCCO1 (centres undefined) | 4.5* | 1.1 | 10% | 11 | x | 9
c1ccc(C(c2nnnn2C2CCCC2)N2CCCCCC2)nc1 (centres undefined) | 1.2 | 1 | 6% | 11 | i | 8
C=CCOC(=O)COc1ccc2c(C)c(C)c(=O)oc2c1C | 2.4* | 1 | 4% | 10 | x | 5
CCOC(=O)CSc1cccc2cccnc12 | 3.6* | 1 | 4% | 0 | x | 7
COc1ccc(-n2c(N)c(C(=O)NCC3CCCO3)c3nc4ccccc4nc32)c(OC)c1 (centres undefined) | 3.9* | 1 | 8% | 5 | x | 11
CCN(CC)CCNCc1ccc(-c2ccc(Cl)cc2)o1 | 1.1 | 1 | 7% | 13 | i | 9
COc1cccc(-c2cc(C(=O)Nc3ccccc3SC)no2)c1 | 1.4 | 1 | 5% | 10 | i | 4
CCOC(=O)CCc1c(C)c2ccc(OCc3nn[nH]n3)cc2oc1=O | 3.8* | 1.1 | 6% | 11 | x | 0
CCN1CCN(C(=O)CCCCCn2c(=O)[nH]c3cc(C(=O)OC)ccc3c2=O)CC1 | 2.6* | 0.98 | 10% | 19 | i | 3
CCOC(=O)c1cnn(-c2cc(C)c3ccccc3n2)c1N | 1.1 | 1.4 | 6% | 7 | i | 11
O=C1NC(c2ccncc2)Nc2ccccc21 (centres undefined) | 2.5* | 1 | 7% | 4 | i | 4
Cc1ccc(S(=O)(=O)N2CCSC2c2ccco2)cc1 (centres undefined) | 1.1 | 1 | 8% | 21 | i | 2
Cn1nnnc1SCCNCc1ccncc1 | 1.1 | 0.99 | 5% | 7 | i | 7
CCCCCCN=CC1=C(O)C(C(=O)OC)C(C)(C)CC1=O (centres undefined) | 1.1 | 1 | 2% | 0 | i | 7
CCCc1nnc(NC(=O)CN2CCOCC2)s1 | 0.75 | 0.99 | 17% | 11 | + | 8
CCC(C)C(NS(=O)(=O)c1ccc(C)cc1)C(=O)NCCN1CCOCC1 (centres undefined) | 1.1 | 1 | 2% | 1 | i | 5
COc1cc(C2Nc3cccc4cccc(c34)N2)cc(OC)c1O | 3.2* | 1 | 2% | 18 | x | 0
Cc1cc(N2CCN(C3CCCC3)CC2)n2nc(C)c(-c3ccccc3)c2n1 | 0.79 | 1 | 21% | 13 | + | 9
CCC(C)(C)n1nnnc1CN(Cc1ccc(Cl)cc1)Cc1ccco1 | 1.1 | 1 | 3% | 9 | i | 0
O=S(=O)(c1ccc2ccccc2c1)N(CC(O)CN1CCOCC1)c1ccccc1 (centres undefined) | 1 | 1 | 1% | 1 | i | 4
CCc1c(C)sc(NC(=O)c2cccs2)c1C(=O)OC(C)C | 2.1* | 1.1 | 12% | 13 | x | 10
Cc1cc(=O)oc2cc(OC(C)C(=O)N3CCCc4ccccc43)ccc12 (centres undefined) | 1.7 | 1.1 | 2% | 0 | i | 0
CC(=O)Oc1ccc2c(C)cc(=O)[nH]c2c1 | 1.6 | 1 | 6% | 10 | i | 0
SMILES | Autofluor 339 | Abs 340nm | NADH enzymes | Spn PMK inh | Spn DPM-DC inh | Spn MK inh
COc1ccc(CNC(=O)C(C)N(Cc2ccco2)C(=O)c2snc(C(N)=O)c2N)cc1 (centres undefined) | 2.2* | 1 | 13% | 13 | i | 12
COCCn1c(CCC(=O)O)nc2c1c(=O)[nH]c(=O)n2CC(C)C | 1 | 0.99 | 7% | 18 | i | 2
CN(C)/C=C1/Sc2ccccc2C1=O | 1.1 | 1.1 | 2% | 0 | i | 5
CCc1nc2ccccc2n1CCC(C)C | 1.1 | 0.99 | 4% | 7 | i | 4
CCOC(=O)CSc1cc(=O)n(C)c2cc(Cl)ccc12 | 0.93 | 1 | 16% | 3 | + | 13
CCN1C(=O)NC2C1N(S(C)(=O)=O)CCN2S(C)(=O)=O (centres undefined) | 1.1 | 1 | 6% | 11 | i | 6
Cc1cc(NCC2CCCO2)n2c(nc3ccccc32)c1C#N (centres undefined) | 2.5* | 1 | 2% | 1 | x | 5
Cc1noc(C)c1CSc1nc2ccccc2n1CCc1ccccc1 | 1.1 | 1 | 7% | 17 | i | 3
COCCCn1cnc2c(c1=O)c1nc3ccccc3nc1n2CCc1ccccc1 | 2.4* | 1.1 | 2% | 0 | x | 3
Cc1ccc(-c2cc(C(F)(F)F)n3ncc(C(=O)NCc4ccco4)c3n2)cc1 | 1.8 | 1.1 | 18% | 9 | + | 8
Cc1cc(-c2nsc(=O)o2)c(S(C)(=O)=O)s1 | 1.1 | 0.99 | 5% | 10 | i | 6
Cn1cc(C(=O)N2CCN(C(=O)c3ccco3)CC2)c2c3ccccc3n(C)c2c1=O | 3.5* | 1.1 | 12% | 16 | i | 0
Cc1nnc(C)c2c(C)n(C(C)c3ccccc3)c(C)c12 (centres undefined) | 2.1* | 1.1 | 3% | 0 | i | 6
CCCC(=O)Nc1ccc2oc(-c3ccncc3)nc2c1 | 3.6* | 1.1 | 13% | 10 | x | 16
Cc1ccc2cc3cc(C(=O)NCCC(C)C)oc3nc2c1 | 5.1* | 1.1 | 2% | 4 | x | 0
COc1ccc(-c2nnc(NC(=O)C(C)C)s2)c(OC)c1 | 2.1* | 1.1 | 17% | 8 | x | 26
CCNc1nc(NC(C)(C)C)nc(N(C#N)CC)n1 | 1 | 0.98 | 8% | 25* | i | 0
CCCc1cc(=O)oc2c(CN3CCCC3)c(O)c(Cl)cc12 | 2.4* | 1.1 | 3% | 6 | x | 0
O=C(COc1ccccc1)Nc1ccc(Cl)c(-c2nc3ncccc3o2)c1 | 1.3 | 1.2 | 0% | 0 | i | 1
CCCCOCCCn1cnc2c([nH]c3cc(OC)ccc32)c1=O | 1.1 | 1.1 | 3% | 9 | i | 0
O=c1[nH]c(-c2cccnc2)nc2ccccc12 | 1.1 | 1 | 1% | 3 | i | 0
N#Cc1c(NC(=O)c2ccc(Br)o2)n(-c2ccccc2)c2nc3ccccc3nc12 | 3* | 1 | 3% | 2 | x | 12
Cc1nc2c(C(=O)NCc3ccco3)cnn2c(C)c1Cc1ccc(F)cc1Cl | 3.1* | 1 | 6% | 7 | i | 0
